The panel holds about 83,000 compounds, 20% with a hit somewhere; the sample as a whole holds those more often.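 Cells were grown in 96-well plates and exposed to the test compound at a single concentration for 48 hours; results are reported as percent growth, with values below 10 considered active.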 Calls of active or inactive are those of the source.
System: OVCAR-5 ovarian
Assay: NCI-60 one-dose screen, 48 h (100 = growth as untreated, 0 = no growth, -100 = all killed)
Conditions: 10 µM
Method: Growth inhibition of the OVCAR-5 human tumor cell line is measured as a screen for anti-cancer activity. Cells are grown in 96 well plates and exposed to the test compound for 48 hours. Compounds are tested at a single concentration, which is 10^-5 M for most compounds. The reported endpoint is percent growth (GI% or GIPRCNT), where numbers from 0 - 100% represent growth inhibition, and numbers from -100% - 0 represent cell death. For example, a value of 40 represents 60% growth inhibition. A value of 0 means no net growth occurred over the course of the experiment. A value of -40 indicates 40% of cells at the beginning of the experiment died by the end of the experiment. A value of -100 means all cells are dead at the end of the experiment.
NCI-60 Human Tumor Cell Lines Screen was performed using the standard one-dose NCI protocol, which is described in more detail at https://dtp.cancer.gov/discovery_development/nci-60/default.htm.
Compounds with GIPRCNT values below 10 were considered active. Activity score was based on GIPRCNT using the following formula: […]
Score is 0 for GIPRCNT values of 100 or above, 50 for GIPRCNT values of 0, and 100 for GIPRCNT values of -100.

Structure (SMILES) | growth
Cc1c(C(=O)O)c(=O)n(-c2ccccc2)n1C | 110% (inactive)
Nc1ccc(C(=O)c2ccc(N)c(Br)c2)cc1Br | 40% (inactive)
COc1cc2c3c(n(C)c(=O)c2cc1OC)-c1cc2c(cc1C3=O)OCO2 | 78.4% (inactive)
C#Cc1cccc(NC(=O)c2ccc(Cl)cc2Cl)c1 | 110% (inactive)
O=C(O)[C@@H]1[C@H]2C[C@H]3c4[nH]c5ccccc5c4CCN3C[C@@H]2CC[C@@H]1O | 105% (inactive)
CCOC(=O)c1ccc(Nc2sc(C(=O)c3cccc([N+](=O)[O-])c3)c(N)c2C#N)cc1 | 38.1% (inactive)
CN(C)Cc1cc(C(C)(C)CC(C)(C)C)ccc1O | 98.5% (inactive)
COC(=O)c1cccc(Br)c1 | 88.8% (inactive)
COc1cc(CCN=Cc2ccccc2O)c([N+](=O)[O-])cc1OC | 101% (inactive)
CCOC(=O)C/C(C)=N\O | 106% (inactive)
COc1ccc(-c2cc3c(nn2)-c2ccccc2C3=O)cc1 | 83.7% (inactive)
CC1CC(O)CC(C)(C)C1 (stereo not given) | 97.1% (inactive)
O=[N+]([O-])c1ccccc1N=Nc1ccc(O)cc1O | 126% (inactive)
CC(=O)c1c[nH]c2ccccc12 | 111% (inactive)
CCCCC/C=N/Nc1nc(C)cc(=O)[nH]1 | 104% (inactive)
O=C1OC[C@H]2[C@H](c3ccc(O)c(O)c3)c3cc(O)c(O)cc3C[C@H]12 | 100% (inactive)
CCCCCCCCOC(=O)c1ccccn1 | 95% (inactive)
COC(=O)C(C)Oc1ccc(OC#N)cc1 (stereo not given) | 94.5% (inactive)
O=C(c1ccc(O)cc1)c1ccc(O)cc1 | 105% (inactive)
CCC/C=C(\C)C(C)(C#N)C(=O)OCC (stereo not given) | 110% (inactive)

Structure (SMILES) | growth
Nc1ccc(CC(=O)O)c(N)c1 | 96.1% (inactive)
O=C(O)c1ccc(S(=O)(=O)O)cc1 | 107% (inactive)
c1ccc(Sc2ccccc2)cc1 | 104% (inactive)
COC(=O)C(O)c1ccccc1 (stereo not given) | 97.6% (inactive)
c1ccc2c(c1)Sc1ccccc1S2 | 108% (inactive)
CN(C)c1ccc(S(=O)(=O)O)cc1 | 93% (inactive)
OC1OC(COC(c2ccccc2)(c2ccccc2)c2ccccc2)C(O)C(O)C1O (stereo not given) | 95.9% (inactive)
O=[N+]([O-])c1cccc2nsnc12 | 122% (inactive)
CC1(C)OC(=O)C(c2ccsc2)C(=O)O1 | 105% (inactive)
CN1C(=O)CN2CCc3ccccc3C2c2cc(Cl)ccc21 (stereo not given) | 83.9% (inactive)
OC(c1ccccn1)C(O)c1ccccn1 (stereo not given) | 90.7% (inactive)
COc1ccccc1N1CCN(C(=S)Nc2ccccc2)CC1 | 107% (inactive)
COC(=O)c1ccccc1Br | 82.2% (inactive)
CC(CC(=O)c1ccccc1)c1ccccc1 (stereo not given) | 113% (inactive)
O=c1cc(-c2ccccc2)nc2cc(-c3ccco3)[nH]n12 | 116% (inactive)
COC(=O)c1ccccc1N(C)C | 114% (inactive)
CC1CCCC(CC(N)=O)CC1 (stereo not given) | 104% (inactive)
Cc1cc(C)c(CC(=O)O)c(C)c1 | 103% (inactive)
O=C1C=C(O)C(=O)C=C1O | 108% (inactive)
S=c1[nH]ccn1-c1ccccc1Cl | 114% (inactive)

Source: PubChem BioAssay (NCI)
